Data as given in ChEMBL document CHEMBL1157539, “Thousands of chemical starting points for antimalarial lead identification” (Nature, 2010).

Columns and labels:
Format in all cases: functional
Plasmodium falciparum [1] = assay: GSK_TCMDC: Inhibition of Plasmodium falciparum 3D7 in whole red blood cells, using parasite LDH activity as an index of growth. Test compounds present at 2uM
Plasmodium falciparum [2] = assay: GSK_TCMDC: Inhibition of Plasmodium falciparum Dd2 in whole red blood cells, using parasite LDH activity as an index of growth. Test compounds present at 2uM
HepG2 = assay: GSK_TCMDC: Percent inhibition of human HepG2 cell line. Test compounds present at 10uM.

Compound	Inhibition (Plasmodium falciparum [1])	Inhibition (Plasmodium falciparum [2])	Inhibition (HepG2)
O=C(/C=C/c1ccc(-c2nc3cc(F)c(F)cc3[nH]2)cc1)NCc1ccc(Cl)c(Cl)c1	100%	24%	14%
COc1ccc(C(C(=O)NC2CCN(C[C@H](O)c3ccnc4ccc(OC)cc34)CC2)N2CCN(c3ccc([N+](=O)[O-])cc3)CC2)cc1 (stereo partly drawn)	99%	80%	17%
COC(=O)C(C)(C)Cc1c(SC(C)(C)C)c2cc(C(C)C)ccc2n1Cc1ccc(Cl)cc1	96%	96%	0%
Br.CCC(ON1C(N)=NC(N)=NC1(C)C)c1ccc(Cl)cc1 (stereo not drawn)	91%	90%	68%
O=C(Cc1ccsc1)NCC(c1ccccc1Cl)c1c[nH]c2ccccc12 (stereo not drawn)	86%	71%	0%
COc1ccc(S(=O)(=O)N(CCCN2CCN(C)CC2)Cc2csc(-c3ccc(CNCc4ccccc4)cc3)n2)cc1.O=C(O)C(F)(F)F	88%	86%	10%
COc1ccc2nc(C)cc(Nc3ccc(Oc4ccc(Cl)cc4)c(Cl)c3)c2c1	100%	100%	48%
COc1cc(C2NCC3(CCOCC3)c3cc4c(cc32)OCCO4)cc(OC)c1OC.Cl (stereo not drawn)	95%	2%	24%
O=C(Cn1c(CCc2cccc(F)c2F)nc(=O)c2ccccc21)N(Cc1ccc(-c2ccc(C(F)(F)F)cc2)cc1)C1CCN(C2=NCCS2)CC1.O=C(O)C(O)C(O)C(=O)O	81%	85%	62%
O=[N+]([O-])c1cc(C(c2ccc(O)c([N+](=O)[O-])c2)C(Cl)(Cl)Cl)ccc1O	93%	98%	2%
O=C(NCc1cccc2ccccc12)c1ccc(CNC2CCN(Cc3ccccc3)CC2)cc1.O=C(O)C(F)(F)F	100%	88%	15%
O=C(C=Cc1ccc(Cl)c(Cl)c1)NCCCCCN1CCC(CCCNS(=O)(=O)c2ccc(F)cc2)CC1	93%	20%	52%
Cc1cnc(C(=O)Nc2cccc(-c3csc(-c4nc5ccccc5[nH]4)c3)c2)cn1	98%	80%	31%
CCc1cn2c3c(cc(C(=O)N[C@@H](Cc4ccccc4)[C@H](O)CNC(C)(C)CCCC(C)C)cc13)N(C)S(=O)(=O)C2.O=CO	98%	98%	71%
COc1ccc(C2C(C(=O)OC3CCCCC3)=C(C)NC3=C2C(=O)CCC3)cc1Br (stereo not drawn)	95%	94%	7%
Cc1ccc(Nc2nc3cc(N(C)c4ccnc(Nc5cccc(CS(C)(=O)=O)c5)n4)ccc3o2)cc1.O=C(O)C(F)(F)F	90%	16%	0%
O=C(c1cc(-c2ccccc2)n[nH]1)N1CCN(S(=O)(=O)c2ccc(Cl)s2)CC1	88%	81%	9%
COc1ccc(C2CCN(CCCCNC(=O)c3ccc(NC(=O)c4ccc(Cl)cc4)cc3)CC2)c(OC)c1.Cl	100%	95%	32%
Cc1ccc(O)c(Nc2c3c(c(C#N)c4nc5ccccc5n24)CCC3)c1	85%	2%	7%
CC(C)C(=O)ONC1=NC(C)(C)N(OCCCOc2cc(Cl)c(Cl)cc2Cl)C(NOC(=O)C(C)C)=N1	92%	93%	64%
CN1CCC(N(Cc2ccc(-c3cnc(NCc4ccccc4)nc3)cc2)S(=O)(=O)c2ccccc2)CC1.O=C(O)C(F)(F)F	100%	10%	48%
COc1ccc2[nH]c(C)cc(=NN=Cc3cc(C)ccc3O)c2c1	100%	100%	78%
Fc1cc(Cl)ccc1Nc1ccnc2cc(-c3ccc(CNCCN4CCOCC4)o3)ccc12	100%	100%	13%
O=C(Nc1cccc(-c2nn3ncccc3c2-c2ccnc(Nc3cccc(C(F)(F)F)c3)n2)c1)c1c(F)cccc1F	97%	68%	49%
COc1cc(Nc2ccc3cc(S(=O)(=O)N4CCCCC4C)ccc3n2)cc(OC)c1OC (stereo not drawn)	88%	78%	0%
CCCNCc1ccc(-c2ccc(CN(CCOC)C(=O)CCc3ccc(OC)cc3)cc2)nc1.O=C(O)C(F)(F)F	98%	29%	11%
